# Data: PubChem BioAssay (NCI)
# About 79,000 compounds went through this panel and 15% of them were active in at least one assay; those are over-represented in the sample as a whole. A number with no mark means an inactive call. Activity calls are given as the source filed them. Rule as the data show it: active = growth inhibition above about 70%; inactive = the rest.
# Legend:
# [1] = NCI Yeast Anticancer Drug Screen. Data for the rad52 strain (AID 147);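 also: 0% = growth of vehicle-treated control cultures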; conditions: S. cerevisiae rad52 mutant growth inhibition, stronger effect = higher value
# In short: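 Inhibition of yeast growth, referenced to vehicle controls, was the measured output for a strain with defective DNA damage repair.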
# [2] = NCI Yeast Anticancer Drug Screen. Data for the wt1 strain (AID 149);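 also: 0% = growth of vehicle-treated wt1 cultures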; conditions: S. cerevisiae wt1 strain (SPY 50644) growth inhibition, stronger effect = higher value
# In short: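 Measured: growth of wt1 yeast under compound versus vehicle treatment, reported as inhibition.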
# [3] = NCI Yeast Anticancer Drug Screen. Data for the rad50EPP+ strain (AID 151);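 also: 0% = growth of vehicle-treated control cultures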; conditions: S. cerevisiae rad50 mutant strain, stronger effect = higher value
# In short: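 Genetically defined yeast (rad50EPP+, DNA damage repair alteration) is grown with compound, and inhibition of growth is expressed relative to vehicle-treated controls.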
# [4] = NCI Yeast Anticancer Drug Screen. Data for the mgt1 strain (AID 153); conditions: S. cerevisiae mgt1 mutant growth inhibition, stronger effect = higher value
# In short: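 In the mgt1 strain, test compounds were added and growth inhibition was determined relative to vehicle-treated controls.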
# [5] = NCI Yeast Anticancer Drug Screen. Data for the rad50 strain (AID 155);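 also: 0% = growth of vehicle-only cultures of the same strain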; conditions: S. cerevisiae rad50 strain growth inhibition, stronger effect = higher value
# In short: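 Growth of the mutant yeast was measured after compound exposure and referenced to vehicle-treated cultures.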
# [6] = NCI Yeast Anticancer Drug Screen. Data for the mec2-1 strain (AID 157); conditions: S. cerevisiae mec2-1 strain, stronger effect = higher value
# In short: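 Each compound was tested on mec2-1 yeast, a strain altered in DNA damage repair or cell cycle control. Growth inhibition is reported relative to vehicle.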
# [7] = NCI Yeast Anticancer Drug Screen. Data for the rad14 strain (AID 159);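 also: 0% = growth of vehicle-treated control cultures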; conditions: S. cerevisiae rad14 strain growth inhibition, stronger effect = higher value
# In short: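 Here, inhibition of yeast growth was measured after compound exposure, using a strain with a genetic defect in DNA damage repair and vehicle-treated cultures as the reference.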
# [8] = NCI Yeast Anticancer Drug Screen. Data for the sgs1 mgt1 strain (AID 161);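 also: 0% = growth of cultures given vehicle only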; conditions: S. cerevisiae sgs1 mgt1 strain, stronger effect = higher value
# In short: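 Mutant yeast exposed to compound; growth scored against vehicle-only wells.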
# [9] = NCI Yeast Anticancer Drug Screen. Data for the CLN2oe strain (AID 163);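 also: 0% = growth of vehicle-only control cultures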; conditions: S. cerevisiae CLN2oe strain, stronger effect = higher value
# In short: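 First, the altered yeast strain was treated with each compound; second, its growth was measured; finally, inhibition was derived by comparison with vehicle controls.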
# [10] = NCI Yeast Anticancer Drug Screen. Data for the cln2 rad14 strain (AID 165);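 also: 0% = growth equal to vehicle treated cultures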; conditions: S. cerevisiae cln2 rad14 strain, stronger effect = higher value
# In short: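 Test compounds were added to cln2 rad14 yeast cultures; inhibition of growth was then determined by comparison with vehicle treatment.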
# [11] = NCI Yeast Anticancer Drug Screen. Data for the bub3 strain (AID 167); conditions: S. cerevisiae bub3 mutant strain, stronger effect = higher value
# In short: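 Whole-cell yeast assay. The mutant strain was incubated with compounds, and growth inhibition was determined by comparison with vehicle-treated cells.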
# [12] = NCI Yeast Anticancer Drug Screen. Data for the wt2 strain (AID 169);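 also: 0% = growth of vehicle-treated yeast cultures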; conditions: S. cerevisiae wt2 strain growth inhibition, stronger effect = higher value
# In short: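 The panel's yeast strains carry defined changes in DNA repair or cell cycle genes. Each strain is grown with compound, and growth loss is scored relative to vehicle.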
# [13] = NCI Yeast Anticancer Drug Screen. Data for the mlh1 strain (AID 171);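 also: 0% = growth of vehicle-treated control cultures of the same strain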; conditions: S. cerevisiae mlh1 strain growth inhibition, stronger effect = higher value
# In short: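 Inhibition values reflect reduced yeast growth in the presence of compound, referenced to vehicle controls, using a strain chosen for its alteration in DNA repair or cell cycle control.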
# [14] = NCI Yeast Anticancer Drug Screen. Data for the sgs1 strain (AID 173);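 also: 0% = growth of vehicle-only control cultures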; conditions: S. cerevisiae sgs1 mutant, stronger effect = higher value
# In short: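 Vehicle-treated cultures served as reference for growth inhibition of a yeast strain altered in DNA damage repair or cell cycle control after compound exposure.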
# [15] = NCI Yeast Anticancer Drug Screen. Data for the mlh1 rad18 strain (AID 175); conditions: S. cerevisiae mlh1 rad18 strain growth inhibition, stronger effect = higher value
# In short: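 Inhibition values reflect reduced growth of mutant yeast versus vehicle-treated controls following compound exposure; the mutations affect DNA damage repair.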
# [16] = NCI Yeast Anticancer Drug Screen. Data for the rad18 strain (AID 177); conditions: S. cerevisiae rad18 mutant growth inhibition, stronger effect = higher value
# In short: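 Steps: expose repair-mutant yeast to compound; measure growth; express as inhibition relative to vehicle control.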
# [17] = at 5.0 µM (retest, dose inferred, filed as 0.5)
# [18] = at 50.0 µM (retest, dose inferred, filed as 5.0)
compound,measurement,setting,value
O=C(C(Cl)=C(N1CCCCC1)N1CCCCC1)C(Cl)Cl,growth inhibition,[1]; at 1.2 µM,2%
same,growth inhibition,[1]; at 3.7 µM,6%
same,growth inhibition,[1]; at 11.0 µM,5%
same,growth inhibition,[1]; at 33.0 µM,3%
same,growth inhibition,[1]; at 100.0 µM,2%
same,growth inhibition,[2]; at 1.2 µM,-2%
same,growth inhibition,[2]; at 3.7 µM,0%
same,growth inhibition,[2]; at 11.0 µM,-1%
same,growth inhibition,[2]; at 33.0 µM,-1%
same,growth inhibition,[2]; at 100.0 µM,1%
same,growth inhibition,[3]; at 1.2 µM,1%
same,growth inhibition,[3]; at 3.7 µM,1%
same,growth inhibition,[3]; at 11.0 µM,3%
same,growth inhibition,[3]; at 33.0 µM,3%
same,growth inhibition,[3]; at 100.0 µM,5%
same,growth inhibition,[4]; at 1.2 µM,-3%
same,growth inhibition,[4]; at 3.7 µM,-1%
same,growth inhibition,[4]; at 11.0 µM,-4%
same,growth inhibition,[4]; at 33.0 µM,-3%
same,growth inhibition,[4]; at 100.0 µM,2%
same,growth inhibition,[5]; at 1.2 µM,3%
same,growth inhibition,[5]; at 3.7 µM,6%
same,growth inhibition,[5]; [17],69%
same,growth inhibition,[5]; at 11.0 µM,-2%
same,growth inhibition,[5]; at 33.0 µM,5%
same,growth inhibition,[5]; [18],99% (active)
same,growth inhibition,[5]; at 50.0 µM,64.4%
same,growth inhibition,[5]; at 100.0 µM,3%
same,growth inhibition,[6]; at 1.2 µM,2%
same,growth inhibition,[6]; at 3.7 µM,-2%
same,growth inhibition,[6]; [17],11%
same,growth inhibition,[6]; at 11.0 µM,-3%
same,growth inhibition,[6]; at 33.0 µM,-6%
same,growth inhibition,[6]; [18],99% (active)
same,growth inhibition,[6]; at 50.0 µM,70.7% (active)
same,growth inhibition,[6]; at 100.0 µM,-2%
same,growth inhibition,[7]; at 1.2 µM,-3%
same,growth inhibition,[7]; at 3.7 µM,-1%
same,growth inhibition,[7]; at 11.0 µM,3%
same,growth inhibition,[7]; at 33.0 µM,-2%
same,growth inhibition,[7]; at 100.0 µM,-1%
same,growth inhibition,[8]; [17],-6%
same,growth inhibition,[8]; [18],99% (active)
same,growth inhibition,[8]; at 50.0 µM,85.2% (active)
same,growth inhibition,[9]; at 1.2 µM,2%
same,growth inhibition,[9]; at 3.7 µM,4%
same,growth inhibition,[9]; at 11.0 µM,3%
same,growth inhibition,[9]; at 33.0 µM,1%
same,growth inhibition,[9]; at 100.0 µM,9%
same,growth inhibition,[10]; [17],7%
same,growth inhibition,[10]; [18],99% (active)
same,growth inhibition,[10]; at 50.0 µM,23.9%
same,growth inhibition,[11]; at 1.2 µM,-5%
same,growth inhibition,[11]; at 3.7 µM,2%
same,growth inhibition,[11]; [17],-5%
same,growth inhibition,[11]; at 11.0 µM,9%
same,growth inhibition,[11]; at 33.0 µM,4%
same,growth inhibition,[11]; [18],99% (active)
same,growth inhibition,[11]; at 50.0 µM,68.1%
same,growth inhibition,[11]; at 100.0 µM,2%
same,growth inhibition,[12]; at 1.2 µM,-1%
same,growth inhibition,[12]; at 3.7 µM,1%
same,growth inhibition,[12]; at 11.0 µM,2%
same,growth inhibition,[12]; at 33.0 µM,2%
same,growth inhibition,[12]; at 100.0 µM,2%
same,growth inhibition,[13]; at 1.2 µM,-2%
same,growth inhibition,[13]; at 3.7 µM,-4%
same,growth inhibition,[13]; at 11.0 µM,2%
same,growth inhibition,[13]; at 33.0 µM,0%
same,growth inhibition,[13]; at 100.0 µM,1%
same,growth inhibition,[14]; at 1.2 µM,-50%
same,growth inhibition,[14]; at 3.7 µM,-3%
same,growth inhibition,[14]; at 11.0 µM,-2%
same,growth inhibition,[14]; at 33.0 µM,-4%
same,growth inhibition,[14]; at 100.0 µM,-1%
same,growth inhibition,[15]; [17],48%
same,growth inhibition,[15]; [18],99% (active)
same,growth inhibition,[15]; at 50.0 µM,81.3% (active)
same,growth inhibition,[16]; at 1.2 µM,-2%
same,growth inhibition,[16]; at 3.7 µM,1%
same,growth inhibition,[16]; at 11.0 µM,-2%
same,growth inhibition,[16]; at 33.0 µM,-15%
same,growth inhibition,[16]; at 100.0 µM,-1%
Cc1ccc(S(=O)(=O)NC(=O)C2C(=O)CC3(CCCCC3)CC2=O)cc1,growth inhibition,[1]; at 1.2 µM,-22%
same,growth inhibition,[1]; at 3.7 µM,-37%
same,growth inhibition,[1]; at 11.0 µM,-34%
same,growth inhibition,[1]; at 33.0 µM,7%
same,growth inhibition,[1]; at 100.0 µM,36%
same,growth inhibition,[2]; at 1.2 µM,-22%
same,growth inhibition,[2]; at 3.7 µM,-16%
same,growth inhibition,[2]; at 11.0 µM,-20%
same,growth inhibition,[2]; at 33.0 µM,67%
same,growth inhibition,[2]; at 100.0 µM,83% (active)
same,growth inhibition,[3]; at 1.2 µM,-3%
same,growth inhibition,[3]; at 3.7 µM,-21%
same,growth inhibition,[3]; at 11.0 µM,-18%
same,growth inhibition,[3]; at 33.0 µM,-12%
same,growth inhibition,[3]; at 100.0 µM,-21%
same,growth inhibition,[4]; at 1.2 µM,-24%
same,growth inhibition,[4]; at 3.7 µM,-16%
same,growth inhibition,[4]; at 11.0 µM,-13%
same,growth inhibition,[4]; at 33.0 µM,80% (active)
same,growth inhibition,[4]; at 100.0 µM,85% (active)
same,growth inhibition,[5]; at 1.2 µM,-12%
same,growth inhibition,[5]; at 3.7 µM,-6%
same,growth inhibition,[5]; [17],10%
same,growth inhibition,[5]; at 11.0 µM,-23%
same,growth inhibition,[5]; at 33.0 µM,5%
same,growth inhibition,[5]; [18],25%
same,growth inhibition,[5]; at 50.0 µM,-9.4%
same,growth inhibition,[5]; at 100.0 µM,35%
same,growth inhibition,[6]; at 1.2 µM,-25%
same,growth inhibition,[6]; at 3.7 µM,-30%
